Sampled rows, rich in hits. Any-hit rate of the full collection: about 2.2%.
PME-1 Maybr inh = Maybridge compound blocking human PME-1; recombinant PME-1, FP-Rh probe fluorescence polarization; inhibition, % at 9 µM; hit rate 0.5% among 16,000; in the data active = inhibition above about 30%
Nox1 inhibitor = inhibitors of human NADPH oxidase 1 (Nox1); inhibition, % at 6.7 µM; HT29 cells, luminol chemiluminescence ROS; hit rate 0.81% among 16,000; AID 1792; Q9Y5S8
Luminol counter = counter-screen for Nox1 inhibitors: inhibitors of luminol chemiluminescence; HRP/luminol/H2O2 chemiluminescence counterscreen; inhibition, % at 6.7 µM; hit rate 0.4% among 16,000; AID 1823; also: reference of the scale not given here
KOR antag MB = antagonists of human kappa opioid receptor OPRK1, Maybridge library. P41145. OPRK1 cells, antagonist mode, fluorescence readout. inhibition, % at 9 µM. hit rate 0.4% among 16,000; in the data active = inhibition above about 50%
Target sequence (P41145 whole entry, looked up): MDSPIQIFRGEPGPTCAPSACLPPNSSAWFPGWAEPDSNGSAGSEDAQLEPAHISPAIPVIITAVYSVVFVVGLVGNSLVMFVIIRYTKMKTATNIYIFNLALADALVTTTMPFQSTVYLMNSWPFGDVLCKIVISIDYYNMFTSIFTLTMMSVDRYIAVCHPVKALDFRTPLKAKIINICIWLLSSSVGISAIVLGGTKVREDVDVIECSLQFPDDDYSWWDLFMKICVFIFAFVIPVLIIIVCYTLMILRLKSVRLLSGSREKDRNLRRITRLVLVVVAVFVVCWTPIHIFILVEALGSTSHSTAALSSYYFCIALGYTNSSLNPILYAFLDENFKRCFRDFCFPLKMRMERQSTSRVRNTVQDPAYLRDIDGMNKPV
Starred values were filed as active, the others as inactive. Rule as the data show it, unless noted: active = inhibition above about 75%; inactive = the rest.

SMILES | PME-1 Maybr inh | Nox1 inhibitor | Luminol counter | KOR antag MB
CC(=O)c1ccc(OC(=O)Cc2cc(F)cc(F)c2)cc1 | -0.1 | -24.5 | -4.0 | 12.9
O=C(NCCc1ccccc1)c1ccc2ncccc2c1 | 0.9 | 8.5 | -2.2 | 3.5
CCNc1nc2ccc(Cl)cc2nc1NCC | 29.5 | -4.3 | -1.9 | -1.2
CCn1c(CN2c3ccccc3Sc3ccccc32)n[nH]c1=S | 14.2 | 25.6 | 16.3 | -13.8
COC(=O)/C=C1\SC(=Nc2ccc(Cl)cc2)N(c2ccc(Cl)cc2)C1=O | -72.7 | -4.8 | -4.0 | 64.9*
COc1ccc(OC)c(S(=O)(=O)c2ccc([N+](=O)[O-])cc2Cl)c1 | 1.8 | 89.4* | 3.9 | -7.3
CCn1c(-c2cc(-c3ccccc3)sc2N)n[nH]c1=S | 9.7 | 97.7* | 5.8 | 4.8
COc1cc(C=Nc2ccccc2C(=O)O)cc(OC)c1OC | 3.0 | -6.9 | -0.8 | -12.5
COc1cc([N+](=O)[O-])c(OC)cc1SCc1n[nH]c(=S)n1-c1ccc(C)cc1 | 8.2 | -18.3 | 6.7 | 76.4*
COc1ccc(C#N)c(C(=O)O)c1 | 0.6 | -22.7 | -4.5 | -2.2
COC(=O)c1scc(S(=O)(=O)C(C)C)c1N | -1.2 | -41.8 | 0.7 | -10.5
CC1(C)CC(Nc2ccc(Nc3ccccc3)cc2)CC(C)(C)N1 | 4.6 | 103.4* | 3.9 | 24.3
N#CC(C#N)=C1c2cc(S(N)(=O)=O)cc([N+](=O)[O-])c2-c2c1cc(S(N)(=O)=O)cc2[N+](=O)[O-] | 72.7* | 34.2 | 7.9 | 5.0
COc1nc(NNC(=O)NS(=O)(=O)c2ccccc2Cl)nc(OC)n1 | 1.9 | 78.4* | 18.5 | -6.2
CCOC(=O)c1cc(-c2csc(CS(=O)(=O)c3ccccn3)n2)on1 | 1.8 | -11.2 | -2.6 | 49.2
CCOC(=O)c1ccc(N2CC3CCCCN3C2c2cccc(OC)c2O)cc1 (centres undefined) | 3.2 | 2.8 | 53.0 | 59.9*
O=C(c1ccc(Cl)cc1)N1CCC(c2nc(-c3ccc(Cl)cc3)no2)CC1 | 1.3 | -6.1 | 2.8 | -5.7
CCOC(=O)NS(=O)(=O)c1ccccc1Cl | 15.7 | 36.0 | -45.0 | 11.6
COC(=O)c1cnc(NNS(=O)(=O)c2ccc(Cl)cc2)nc1C(F)(F)F | 3.4 | 97.7* | 19.1 | -9.1
O=S(=O)(NCc1ccccc1)c1cc(Br)c(Br)s1 | 73.8* | -26.1 | -1.3 | 9.6
CCOC(=O)CSc1ccc(S(N)(=O)=O)cc1[N+](=O)[O-] | 5.7 | 27.1 | -4.2 | 3.7
COC(=O)C1=C(C)N=c2s/c(=C/c3cccnc3)c(=O)n2C1c1ccc(OC)cc1 (centres undefined) | 3.5 | 2.3 | 5.6 | 1.4
NNC(=O)C12CCC(CC1)C2 | 2.6 | -24.5 | -0.6 | 15.6
C=CCn1c(C(C)Oc2ccc(Cl)cc2)n[nH]c1=S (centres undefined) | -0.1 | 10.4 | 93.8* | 0.6
Cn1cnc(S(=O)(=O)Nc2ccc(N3CCCCC3)cc2)c1 | -1.1 | 86.5* | 2.2 | 7.7
SMILES | PME-1 Maybr inh | Nox1 inhibitor | Luminol counter | KOR antag MB
Nc1cc(Cl)c(S(N)(=O)=O)cc1S(=O)(=O)NCc1ccccc1 | 7.0 | -10.3 | -4.2 | -11.2
CCO/C(C)=N\OC(=O)c1c(-c2c(Cl)cccc2Cl)noc1C | 2.4 | -7.9 | 2.5 | -0.4
Cc1n[nH]c(C)c1Oc1ccc(Cl)cc1 | 3.7 | 3.4 | -4.8 | -2.1
COc1ccc(OC(=O)c2ccc3ncccc3c2)cc1 | 7.5 | 91.9* | -3.3 | 15.9
O=C(/C=C/c1cc(-c2ccccc2)c(C(F)(F)F)s1)c1cccs1 | -22.1 | -12.5 | -9.2 | 63.3*
N#Cc1c(N)nc2[nH]c(=S)[nH]c(=O)c2c1-c1ccc([N+](=O)[O-])cc1 | 7.6 | 23.6 | 83.8* | 2.9
Cn1c(CC#N)n[nH]c1=S | 1.2 | -29.2 | -2.4 | 22.1
COC(=O)C1=C(Nc2ccc(O)cc2)CSC1 | 5.9 | 99.1* | -19.1 | 22.1
Cc1nc(C)c(-c2n[nH]c(=S)n2C)s1 | 3.4 | 5.7 | 99.7* | 5.1
COc1ccc(N(C)CC(=O)O)c(C(=O)O)c1 | 5.2 | 96.7* | -4.1 | 18.3
COC(=O)c1cnc(NNC(=O)C(Cl)Cl)nc1C(F)(F)F | 7.2 | 39.0 | 43.3 | 23.2
Clc1ccc2nc3c(nc2c1)Nc1ccccc1S3 | 9.2 | 20.0 | 2.2 | 90.3*
c1ccc(-c2cc3ncnc(NCc4ccc5c(c4)OCO5)c3s2)cc1 | 5.5 | 16.9 | 0.2 | 61.0*
COc1ccc(NS(=O)(=O)c2cn(C)cn2)cc1 | 2.4 | -25.9 | -2.2 | 24.2
O=C(Nc1ccc(N2CCCCC2)cc1)Nc1ccccc1OC(F)(F)F | -2.6 | 80.2* | 1.8 | 9.7
O=C(Nc1ccccc1Sc1ncc([N+](=O)[O-])s1)c1cccc(C(F)(F)F)c1 | -1.8 | -10.9 | 6.1 | 18.8
Cc1cc(S(=O)(=O)NNc2ncnc3cc(C(C)(C)C)sc23)c(C)cc1Cl | -24.5 | 93.7* | -0.7 | -10.6

High-throughput results as filed in PubChem BioAssay.
